# Compound activity: PubChem, National Center for Advancing Translational Sciences (NCATS)
# AmpC inh no detg = inhibitors of E. coli AmpC beta-lactamase without detergent; 0.52% of 330,000 active; AmpC nitrocefin hydrolysis, absorbance 480 nm, 0.0001% Triton; Potency, µM (highest dose often 57.1 µM), inactives show at the top dose activity change, negative = inhibition, usual class: inhibitors;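 also: plate controls were no compound for no effect and no enzyme for full effect; nearly all actives have a fitted effect of over 20% in size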
# Target sequence (P00811 whole entry, looked up): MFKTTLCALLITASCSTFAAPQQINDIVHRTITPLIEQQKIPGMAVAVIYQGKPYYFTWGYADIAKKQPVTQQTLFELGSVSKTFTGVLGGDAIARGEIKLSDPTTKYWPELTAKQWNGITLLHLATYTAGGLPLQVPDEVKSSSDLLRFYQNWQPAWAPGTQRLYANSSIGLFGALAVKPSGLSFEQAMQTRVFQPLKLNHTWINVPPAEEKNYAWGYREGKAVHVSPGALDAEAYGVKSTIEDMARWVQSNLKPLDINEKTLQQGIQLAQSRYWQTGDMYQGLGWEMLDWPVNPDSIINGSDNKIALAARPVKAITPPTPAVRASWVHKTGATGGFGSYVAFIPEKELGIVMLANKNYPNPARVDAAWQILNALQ
#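 20 mM phosphate pH 7.0 + 0.01% (detergent screen) or 0.0001% Triton X-100; 5.3 nM AmpC reagent; cpd preinc 15 min RT; nitrocefin (800 uM stock) to start; A480 q20 s × 4 min; Activity was normalised to no-enzyme and no-compound control wells.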
# AMA1-RON2 inh = disrupts binding of P. falciparum AMA1 to RON2. AlphaScreen AMA1-biotinylated RON2 peptide binding. 0.2% of 360,000 active. Potency, µM (series often up to 58.2 µM), for inactives: top-dose activity change, negative = inhibition, usual class: inhibitors;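 also: 0% = vehicle wells and -100% = peptide control; nearly all actives have a fitted effect of over 45% in size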
#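 AMA1 (3D7) with his tag at 25 nM final met compounds first, then biotinylated RON2 peptide at 25 nM; detection used donor plus acceptor beads, 10 µg/mL apiece, read by AlphaScreen after 30 min at room temperature.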
# Pf growth 96h = P. falciparum growth inhibition at 96 hour, primary screen for plastid delayed-death inhibitors | P. falciparum luciferase reporter growth, 96 h | AID 504834 | Potency, µM (top dose mostly 28.7 µM), inactives show at the highest dose activity change, negative = inhibition, hits mostly inhibitors | 6.9% of 320,000 active
#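 Compounds incubated with erythrocytes infected by luciferase-expressing P. falciparum (2% hematocrit, 0.05% parasitemia final) for 96 hours, 37 C in 5% CO2. Growth inhibition scored as decreased luciferase luminescence.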
# AmpC inh detg = blocks E. coli AmpC beta-lactamase in detergent assay | P00811 | AmpC hydrolysis of nitrocefin, absorbance 480 nm, 0.01% Triton | Potency, µM (highest dose often 114 µM), for inactives: at the top dose activity change, negative = inhibition, actives largely listed as inhibitors | 0.041% of 370,000 active;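 also: 0% = no-compound wells and -100% = no-enzyme wells; nearly all actives have a fitted effect of over 25% in size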
#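 20 mM phosphate pH 7.0 + 0.01% (detergent screen) or 0.0001% Triton X-100; 5.3 nM AmpC reagent; cpd preinc 15 min RT; nitrocefin (800 uM stock) to start; A480 q20 s × 4 min; Activity was normalised to no-enzyme and no-compound control wells.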
# HCV inh = HCV inhibition | Huh7.5.1 HCVcc-Cre infection, luciferase reporter, 44 h | Potency, µM (top dose mostly 41.8 µM), without a hit: at the top dose activity change, negative = inhibition, hits mostly inhibitors | 3.4% of 340,000 active
#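 Seed cells (1,000/well) for 4 h; treat with compound and infect with HCVcc-Cre, moi about 0.5. Incubate 44 h, then detect luciferase activity.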
# Pf growth 48h = inhibits P. falciparum growth in the first generation, 48 h | 5.9% of 310,000 active | Potency, µM (series often up to 28.7 µM), for the others: at the top dose activity change, negative = inhibition, actives largely listed as inhibitors | P. falciparum luciferase growth in erythrocytes, 48 h
#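 Firefly luciferase activity from engineered P. falciparum reports growth; inhibitors lower the luminescent signal. Cultures contained 2% hematocrit erythrocytes at 0.1% final parasitemia.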
# * hit, by the source's call; i = inactive; ? = inconclusive; . = no result shown; [ ] = another dose, or the depositor's remark. The list is not random: actives were taken first. Their share in the collection is about 11%. Calls follow the shape of the dose curve; as a rule, active = well fitted curve in the direction sought with a large enough effect; inconclusive = small, poorly fitted or top-dose-only effect, or another doubt; inactive = no such curve, though single readings can be large; an effect the other way counts as inactive or inconclusive. Unless noted, % is scaled to controls: 0 for no effect and ±100 for the full control effect; potency is read from the fitted curve at half-maximal effect.
SMILES,AmpC inh no detg,AMA1-RON2 inh,Pf growth 96h,AmpC inh detg,HCV inh,Pf growth 48h
COc1cc(-c2nc3n(n2)C(c2ccc(F)cc2)C(C(N)=O)=C(C)N3)cc(OC)c1OC (centres undefined),.,.,.,11.5%,.,.
CN1C(=O)NC(c2ccccc2)C2=C1CN(Cc1ccco1)C2=O (centres undefined),-1.8%,-0.8%,7.9%,-15.1%,3.1%,4.1%
COc1ccc(N=c2oc3cc(O)ccc3cc2C(=O)Nc2ccccn2)cc1OC,-15.0%,-10.1%,-10.5%,-18.1%,?,4.65µM*
CCn1c(C)c(C2N3CC4(C)CN2CC(C)(C3)C4=O)c2ccccc21 (centres undefined),.,.,.,1.9%,.,.
COc1ccc(N(C(=O)c2snc(C(N)=O)c2N)C(C(=O)NC2CCCCC2)c2ccc(C)o2)c(OC)c1 (centres undefined),33.6%,-8.2%,50.3%,10.0%,?,13.1µM*
Cc1cc(Cl)c(S(N)(=O)=O)cc1OCC(=O)NC1CCCCC1,-12.3%,-0.6%,-18.0%,-3.2%,18.9%,41.4%
Cc1ccc(Sc2ccc(/C=N/O)cc2[N+](=O)[O-])cc1,.,-9.8%,-9.5%,-0.1%,11.2µM*,?
Cc1ccc(S(=O)(=O)Nc2ccccc2CNc2ccccn2)cc1,-56.8%,-7.9%,6.57µM*,-5.4%,-2.9%,13.1µM*
C=C(C)[C@@H]1CCC2(C(=O)O)CC[C@]3(C)[C@H](CC[C@@H]4[C@@]5(C)CCC(=O)C(C)(C)[C@@H]5CC[C@]43C)[C@@H]12 (some centres undefined),-23.7%,-7.7%,?,-6.5%,?,?
Clc1ccccc1Nc1nc(-c2ccncc2)nc2ccccc12,61.0%,-7.1%,?,2.1%,7.08µM*,13.1µM*
CN(C)c1ccc(S(=O)(=O)N2CCCCC2)cc1NC(=O)C1=NN(c2ccccc2)C(=O)CC1,-16.0%,1.6%,5.86µM*,?,-2.7%,-18.8%
Cc1nn(-c2ccccc2)c2[nH]c(=O)c(CNc3ccc4c(c3)OCCO4)cc12,-0.9%,-12.1%,-0.1%[5.75 µM],-10.4%,2.4%,47.8%
Cc1ccc(OC(F)F)c(NC(=O)Nc2cccc(C(F)(F)F)c2)c1,-35.6%,17.1%,.,4.9%,10µM*,?
CCOc1ccccc1N1CCN(C(=O)c2ccc(Cl)c(S(=O)(=O)N3CCCCC3)c2)CC1,157.5%,-17.8%,5.22µM*,0.0%,10µM*,11.7µM*
CCOc1ccc(NC(=O)c2ccc3c(c2)OCCO3)cc1S(=O)(=O)N(CC)CC,-33.9%,8.3%,13.1µM*,6.7%,2.82µM*,13.1µM*
CCOc1cccc(CC(=O)NCc2ccc3c(c2)CCN3C(=O)c2cccc(C)c2)c1OCC,.,.,.,-0.2%,.,.
CSc1cccc(NC(=O)Cn2cnc(S(=O)(=O)N3CCCC3)c2)c1,-33.4%,-2.0%,-8.0%,-8.2%,11.4%,5.3%
CC(C)Cn1c(=O)c2ccccc2n2c(CCC(=O)Nc3ccc(F)c(F)c3)nnc12,.,.,.,19.0%,.,.
Cc1cccc2c1-c1sc(C(=O)Nc3cccc([N+](=O)[O-])c3C)cc1CO2,-19.7%,-14.6%,0.738µM*,9.2%,?,-4.8%
COc1ccc(NC(=O)Cn2cc(C(=O)c3ccco3)c3ccccc32)cc1,-37.0%,?,-6.4%,-1.1%,3.55µM*,?
COc1cc(OC)cc(N(C(=O)c2ccco2)C(C(=O)NC2CCCC2)c2ccc(N(C)C)cc2)c1 (centres undefined),37.9%,-4.5%,?,?,-24.8%,11.7µM*
CCSc1nc2nc(C)cc(C)n2n1,-8.5%,4.4%,11.7µM*,-6.0%,-4.1%,25.7%
Cc1[nH]c(=O)[nH]c(=O)c1C1N2CC3(C(C)C)CN1CC(C(C)C)(C2)C3=O (centres undefined),.,.,.,19.4%,.,.
Cc1ccc(Oc2nc(CN3CCOCC3)nc3sc4c(c23)CCC(C)C4)cc1C (centres undefined),61.5%,-27.8%,?,-15.9%,-16.7%,11.7µM*
CS(=O)(=O)N1CCN(c2ccc(NC(=S)NC(=O)c3ccc4c(c3)OCO4)cc2)CC1,-5.9%,18.9%,?,-1.7%,10µM*,-9.5%
COc1ccc2nc(NC(=O)CSC3=NCCS3)sc2c1,-52.1%,9.4%,-13.6%,-10.0%,?,-1.8%
